About 380 (27%) of roughly 1,400 compounds were called active. This is one part of the list. Values without a mark were called inactive.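 Rule for the calls: active = mean inhibition above 50% across duplicate retests at 10 µM; inactive = the rest.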
Test: yeast NALP1 reporter signal suppression – S. cerevisiae, luminescence, single concentration, NALP1 inhibitor project, confirmation (AID 488841);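 note: plate controls were DMSO in galactose medium for no effect and cells in plain SD medium for full effect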
Conditions: S. cerevisiae NALP1/ASC/Caspase-1 reporter, beta-gal luminescence; at 10 µM; active compounds read high

SMILES | inhibition
CC(=O)N1CC[n+]2c(-c3ccc(Cl)cc3Cl)csc21 | 19.1%
CN(C)CCCN(C(=O)c1ccc2c(c1)CCCC2)c1nc2ccc(F)cc2s1 | 64.8% (active)
Cc1ccc(S(=O)(=O)NCc2ccc(C(=O)NCCCN3CCC(Cc4ccccc4)CC3)cc2)cc1 | 22%
Nc1ccc(C(=O)c2cccs2)cc1 | 44%
Cc1occc1C(=O)Nc1c(F)c(F)c(F)c(F)c1F | 25.9%
Cc1ccc(Oc2ccccc2/C=N/O)cc1 | 42.1%
c1cc2c3c(cccc3c1)NC1(CCCCCC1)N2 | 13.9%
O=C(O)[C@@H](c1ccccc1)N1Cc2ccccc2C1=O | 26.9%
CCOc1ccc(C(=O)C(CCC(CN(C)C)C(=O)c2ccc(OCC)cc2)CN(C)C)cc1 (stereo not given) | 73% (active)
Cc1cc(C)cc(Cn2ncc(Cl)c(Cl)c2=O)c1 | 60.6% (active)
Cc1cccc(/C(N)=N/OC(=O)c2ccc(Cl)cc2Cl)c1 | 21.6%
O=C(NC1CCCC1)c1ccc(CN2CCOCC2)cc1 | 33.8%
Cc1cc(C(=O)COC(=O)c2ccc[nH]c2=O)c(C)n1-c1ccc(F)cc1 | 39%
Cc1ccc(C(=O)NCCSCc2ccccc2)cc1[N+](=O)[O-] | 52.6% (active)
Cc1cccc(Oc2nc(CN3CCOCC3)nc3sc4c(c23)CCCC4)c1 | 51.5% (active)
CC(=O)Nc1ccc2nc(CN3CCC(CO)(CCc4ccccc4)CC3)ccc2c1 | 34.5%
O=C(CC(O)(C(F)(F)F)C(F)(F)F)Nc1ccc(Cl)c(Cl)c1 | 98.8% (active)
CCOC(=O)c1c(/N=C/c2cc(OC)cc([N+](=O)[O-])c2O)sc(C)c1C | 44.5%
CC1=CCC2C(=O)N(Cc3ccccc3)C(=O)C2C1 (stereo not given) | 24.9%
COc1ccccc1/C=N\N=C(\N)c1ccccn1 | 43.3%
Nc1c2c(nc3sc4c(c13)CCCCC4)CCCCC2 | 40.6%
Cc1cc(N/N=C/c2cccc(Cl)c2)nc(NCc2ccccc2)n1 | 44.8%
CN(C)CCN(Cc1ccccc1)c1nccc(N(C)C)c1C#N | 25.1%
CCN(CC)S(=O)(=O)c1ccc(NS(=O)(=O)c2cccs2)cc1 | 16.4%
CN1CCC(Oc2ccc(Sc3ccccc3)cc2)CC1 | 40.1%

SMILES | inhibition
C/C(=N\NC(=O)Cc1csc(N2CCOCC2)n1)c1ccccc1 | 24.6%
O=C(O)c1ccccc1SC1CC(=O)N(c2ccccc2)C1=O (stereo not given) | 37.8%
CCC(Cc1ccccc1)NC(=O)C1CCN(S(=O)(=O)c2c(C)noc2C)CC1 (stereo not given) | 26.1%
NC(=O)c1ncc(C(F)(F)F)cc1Oc1ccc(C(F)(F)F)cc1 | 28.9%
COC(=O)c1sccc1N/N=C(\C)c1ccc(F)c(Cl)c1 | 22.3%
O=C(CCCN1C(=O)c2ccccc2C1=O)Oc1ccc(Cl)cc1 | 37.3%
Cc1nc(NC(=O)/C=C/c2ccccc2)n[nH]1 | 40.7%
CN(C)c1ccc(N=C/C=C2/N(C)c3ccccc3C2(C)C)cc1 | 47.2%
O=S(=O)(CC(CN1CCCC1)N1CCCC1)c1ccc2ccccc2c1 (stereo not given) | 21.4%
CCCc1cc(C(=O)Nc2cccc(Cl)c2)no1 | 67.2% (active)
COc1ccccc1N1CCN(CCCCCCOc2ccc(F)cc2)CC1 | 63.4% (active)
O=C(N/N=C/c1ccncc1)c1cc2ccccc2o1 | 47.5%
COC(=O)CCn1nnc(-c2ccc(C(C)C)cc2)n1 | 38.5%
COc1ccccc1OCCN1CSC(=S)N(C)C1 | 47%
CN(C)C(=N)c1n[nH]nc1SCc1ccccc1 | 19.9%
Cc1ccc(Cn2nnnc2CN2CCC(c3nc4ccc(Cl)cc4[nH]3)CC2)cc1 | 34.2%
O=[N+]([O-])c1cc(S(=O)(=O)N2CCCCCC2)ccc1F | 74.7% (active)
C=CCc1cc(Cl)ccc1OCCNCCCOC | 45.8%
Cc1cc(Cl)c(OCCCN2CCCCC2)c(Br)c1 | 33.4%
Cc1ccc(S(=O)(=O)N[C@@H](Cc2ccccc2)C(=O)CCl)cc1 | -1.6%
COc1ccc2c(c1)NC(=O)CC(c1ccccc1)=N2 | 43.5%
CC(NCCC(c1ccccc1)c1ccccc1)c1ccccc1 (stereo not given) | 50.5% (active)
CNc1nc(SCc2ccccc2Cl)nc2c1CCCC2 | 99% (active)
CC(NC(=O)/C(C#N)=C/c1ccc(Cl)c([N+](=O)[O-])c1)c1ccccc1 (stereo not given) | 51.1% (active)
Cc1ccc2oc(-c3ccc(NC(=O)c4cccnc4)cc3)nc2c1 | 44.6%

SMILES | inhibition
O=S(=O)(Nc1ccc(Oc2ncccn2)c(Cl)c1)c1ccc(F)cc1 | 23%
Cc1sc(NC(=O)c2cc3ccccc3oc2=O)c(C(=O)OC(C)C)c1-c1ccccc1 | 28.5%
O=C1C=CC(=O)N1CCCCCCN1C(=O)C=CC1=O | 73.3% (active)
Cc1ccccc1Nc1cc(C)c2c(O)cccc2n1 | 65.8% (active)
CC1=C(C(=O)Nc2ccc(Cl)cc2)C(c2ccco2)NC(=O)N1 (stereo not given) | 23.4%
CCOC(=O)COc1ccccc1/C=C\[N+](=O)[O-] | 101% (active)
C=C1SC(Nc2c(C)cccc2C)=NC12CCCCC2 | 29.4%
COc1cc(-c2nc(C(F)(F)F)c(OC)o2)cc(OC)c1OC | 28.9%
CCc1cccc(OCCN2CCCC2)c1 | 29.9%
COC(=O)c1cccc(NC(=O)/C=C/c2ccc3c(c2)OCO3)c1 | 60.6% (active)
COc1ccccc1NC(=O)CCN1CCN(Cc2ccccc2)CC1 | 44.5%
S=C(NCCc1ccccc1)Nc1ccc(Br)cc1 | 70.2% (active)
Cn1c2c(c(=O)n(C)c1=O)C(NC(=O)C(C)(C)C)(C(F)(F)F)C(=O)N2 (stereo not given) | 24.3%
OCCN(CCO)c1ncnc2c1oc1ccc(Br)cc12 | 31.3%
CCCOc1ccc(C(=O)NC(C)C(=O)O)cc1 (stereo not given) | 29.1%
S=C(NCCCc1ccccc1)Nc1ccc(Cl)cc1 | 86.3% (active)
CCN(CC)CCCOc1ccc(Cl)c(Cl)c1 | 44.2%
CC12CCC(C(=O)O)(C/C1=N\O)C2(C)C (stereo not given) | 15%
Cc1cccc(N2Cc3ccccc3C2=NC(=O)c2ccc(Cl)nc2)c1 | 26.5%
COc1ccc2c(c1)O/C(=C\c1sccc1C)C2=O | 65.4% (active)
O=C(NN1C(=O)c2cc(Br)ccc2NC1c1cc(Br)cc(Br)c1O)c1ccncc1 (stereo not given) | 64.8% (active)
O=C(Nc1ccc(Nc2ccccc2)cc1)C(Cl)Cl | 78.8% (active)
COCc1cc(=O)[nH]c(/N=C(\N)Nc2cccc(C)c2)n1 | 21.6%
COc1cccc(F)c1C(C[N+](=O)[O-])c1c(N)n(C)c(=O)n(C)c1=O (stereo not given) | 89.5% (active)
c1cnc2c(c1)ccc1cccnc12 | 40.4%

SMILES | inhibition
CCOc1ccc(NC(=O)c2csc3c2CCCC3)cc1 | 52.4% (active)
CC(=O)Nc1cccc(OCCCNC(=O)C2CCC2)c1 | 28.2%
CCOC(=O)C(=O)C1=C(N2CCOCC2)/C(=C\c2ccc(F)cc2)CC1 | 33.4%
CCCCCOc1ccc(Cn2ccnc2)cc1[N+](=O)[O-] | 43%
COc1cc2ccccc2c2c1CCCC2=O | 27.6%
O=S(=O)(c1ccc(Br)cc1)N1CCCN(Cc2cccc(F)c2)CC1 | 59.5% (active)
Clc1ccc(Cn2c(/C=C/c3ccco3)nc3ccccc32)cc1 | 29.2%
CCOc1ccccc1NC(=O)/C=C/C(N)=O | 59.6% (active)
COc1cc(OC)nc(-n2ncc(Br)c(Br)c2=O)n1 | 50% (active)
COC(=O)Nc1nc(C)c(C(=O)c2ccccc2)s1 | 44.9%
Cc1cc(Cl)c(OCCOCCN2CCC(C)CC2)c(Br)c1 | 44.9%
Cc1ccc(C(=O)Oc2ccc3c(c2)ncn3C)cc1 | 47.5%
O=C(Nc1cccc(-c2cn3ccccc3n2)c1)c1cccc(Cl)c1 | 39.9%
COc1ccccc1OCCCCN1CCN(c2ccccc2OC)CC1 | 17.7%
NC(=O)/C=C\C(=O)Nc1cccc(C(F)(F)F)c1 | 71.8% (active)
Nc1ccccc1-c1nc2ccccc2[nH]1 | 71.9% (active)
O=C(CCN1CCc2ccccc2C(c2ccccc2)C1)c1ccc2c(c1)OCCO2 (stereo not given) | 30%
CCc1ccc(C(=O)NCc2ccc(Cl)cc2Cl)cc1 | 57.4% (active)
O=C(Nc1ccc2c(c1)Cc1ccccc1-2)c1ccncc1 | 64.8% (active)
Cc1c(C(=O)N2CCOCC2)[nH]c2ccc(OCc3ccccc3)cc12 | 29.4%
OCCNc1c2ccccc2nc2c(F)c(F)c(F)c(F)c12 | 34.6%
Cc1ccc(NC(=O)CSC2=Nc3ccccc3C3CC=NN23)c(C)c1 (stereo not given) | 41.9%
Cc1ccc(C(=O)NCCc2cccc(Cl)c2)cc1[N+](=O)[O-] | 53.2% (active)
COc1cc(/C=C/C(=O)Nc2ccc(C)cc2)cc(OC)c1OC | 33.6%
CC(C)C(NC(=O)CN1C(=O)c2ccccc2S1(=O)=O)C(C)C | 21.5%

From PubChem BioAssay AID488841 (Sanford-Burnham Center for Chemical Genomics, 2010)
